From PubChem BioAssay AID1159580 (chemical genetic matrix, 2015)
The whole screen tested about 5,500 compounds, of which about 2,000 (36%) were called active. Another 18% or so got no clear call; they are omitted. Cut-off read from the data, not from the text of the source: active = normalized growth mostly below about 0.91 (no sharp cut-off); inconclusive = no clear call, values can overlap the other calls; inactive = mostly above about 0.92. The list shows a part of the results.

Test: chemical genetic growth profiling, strain panel (AID 1159580);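 note: tested at 20 µM; growth read once vehicle control cultures reached saturation at 30 °C; 1 = growth at the plate median or of vehicle wells; lower values mean less growth of the strain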
Settings: growth OD

Measured: normalized growth

COc1c(O)cccc1O
inactive: S. cerevisiae deletion strains, locus YJL187C, strain SWE1, active compounds read low 1.02 | S. cerevisiae deletion strains, locus YJR043C, strain POL32, active compounds read low 1.03 | S. cerevisiae deletion strains, locus YJR066W, strain TOR1, active compounds read low 0.977 | S. cerevisiae deletion strains, locus YJR075W, strain HOC1, active compounds read low 1.02 | S. cerevisiae deletion strains, locus YKL009W, strain mrt4, active compounds read low 1.05 | S. cerevisiae deletion strains, locus YKL068W, active compounds read low 0.99 | S. cerevisiae deletion strains, locus YKL085W, strain MDH1 (second series), active compounds read low 1.01 | S. cerevisiae deletion strains, locus YKL085W, strain MDH1, active compounds read low 1.01 | S. cerevisiae deletion strains, locus YKL160W, strain elf1, active compounds read low 1.01 | S. cerevisiae deletion strains, locus YKR001C, strain vps1, active compounds read low 1.08 | S. cerevisiae deletion strains, locus YKR026C, strain gcn3, active compounds read low 1.02 | S. cerevisiae deletion strains, locus YKR091W, strain srl3, active compounds read low 1.02 | S. cerevisiae deletion strains, locus YLL001W, strain dnm1, active compounds read low 1.03 | S. cerevisiae deletion strains, locus YLL026W, active compounds read low 1.02 | S. cerevisiae deletion strains, locus YLL041C, strain sdh2, active compounds read low 1.02 | S. cerevisiae deletion strains, locus YLR027C, strain aat2, active compounds read low 1.01 | S. cerevisiae deletion strains, locus YLR039C, strain RIC1, active compounds read low 1.11 | S. cerevisiae deletion strains, locus YLR058C, strain SHM2, active compounds read low 1.03 | S. cerevisiae deletion strains, locus YLR102C, strain apc9, active compounds read low 1 | S. cerevisiae deletion strains, locus YLR113W, strain HOG1, active compounds read low 1.04 | S. cerevisiae deletion strains, locus YLR221C, strain rsa3, active compounds read low 1.03 | S. cerevisiae deletion strains, locus YLR258W, strain gsy2, active compounds read low 1.02 | S. cerevisiae deletion strains, locus YLR262C, strain YPT6 (second series), active compounds read low 1.03 | S. cerevisiae deletion strains, locus YLR268W, strain sec22, active compounds read low 1.05 | S. cerevisiae deletion strains, locus YLR320W, strain mms22, active compounds read low 1.04 | S. cerevisiae deletion strains, locus YLR330W, strain CHS5, active compounds read low 1.01 | S. cerevisiae deletion strains, locus YLR342W, strain FKS1, active compounds read low 1.03 | S. cerevisiae deletion strains, locus YLR357W, strain rsc2, active compounds read low 1.03 | S. cerevisiae deletion strains, locus YLR370C, strain arc18, active compounds read low 1.02 | S. cerevisiae deletion strains, locus YLR371W, strain rom2, active compounds read low 1.03 | S. cerevisiae deletion strains, locus YLR384C, strain iki3, active compounds read low 1.01 | S. cerevisiae deletion strains, locus YLR418C, strain cdc73, active compounds read low 1.1 | S. cerevisiae deletion strains, locus YML016C, strain PPZ1, active compounds read low 1.01 | S. cerevisiae deletion strains, locus YML032C, strain rad52, active compounds read low 1.01 | S. cerevisiae deletion strains, locus YML120C, strain ndi1, active compounds read low 1.01 | S. cerevisiae deletion strains, locus YML124C, strain tub3, active compounds read low 1 | S. cerevisiae deletion strains, locus YMR058W, strain fet3, active compounds read low 1.03 | S. cerevisiae deletion strains, locus YMR078C, strain ctf18, active compounds read low 1.02 | S. cerevisiae deletion strains, locus YMR125W, strain sto1, active compounds read low 1.01 | S. cerevisiae deletion strains, locus YMR129W, active compounds read low 1.02 | S. cerevisiae deletion strains, locus YMR205C, strain PFK2, active compounds read low 1.03 | S. cerevisiae deletion strains, locus YMR223W, strain ubp8, active compounds read low 1.03 | S. cerevisiae deletion strains, locus YMR231W, strain pep5, active compounds read low 1 | S. cerevisiae deletion strains, locus YMR307W, strain GAS1, active compounds read low 1.13 | S. cerevisiae deletion strains, locus YNL067W, strain RPL9B, active compounds read low 0.97 | S. cerevisiae deletion strains, locus YNL071W, strain lat1, active compounds read low 1.03 | S. cerevisiae deletion strains, locus YNL153C, strain GIM3, active compounds read low 1.02 | S. cerevisiae deletion strains, locus YNL183C, strain NPR1, active compounds read low 0.984 | S. cerevisiae deletion strains, locus YNL209W, strain ssb2, active compounds read low 1.01 | S. cerevisiae deletion strains, locus YNL233W, strain BNI4, active compounds read low 1.03 | S. cerevisiae deletion strains, locus YNL248C, strain rpa49, active compounds read low 1.04 | S. cerevisiae deletion strains, locus YNL250W, strain rad50, active compounds read low 1.05 | S. cerevisiae deletion strains, locus YNL271C, strain bni1, active compounds read low 1.02 | S. cerevisiae deletion strains, locus YNL298W, strain CLA4, active compounds read low 1.03 | S. cerevisiae deletion strains, locus YNL307C, strain MCK1, active compounds read low 1.01 | S. cerevisiae deletion strains, locus YNL322C, strain KRE1 (second series), active compounds read low 1.02 | S. cerevisiae deletion strains, locus YNL322C, strain KRE1, active compounds read low 0.99 | S. cerevisiae deletion strains, locus YNR049C, strain mso1, active compounds read low 1.02 | S. cerevisiae deletion strains, locus YNR052C, strain pop2, active compounds read low 1.04 | S. cerevisiae deletion strains, locus YOL012C, strain htz1 0.853 | S. cerevisiae deletion strains, locus YOL147C, strain pex11, active compounds read low 0.999 | S. cerevisiae deletion strains, locus YOR001W, strain rrp6, active compounds read low 1.02 | S. cerevisiae deletion strains, locus YOR061W, strain CKA2, active compounds read low 1.01 | S. cerevisiae deletion strains, locus YOR069W, strain VPS5, active compounds read low 0.996 | S. cerevisiae deletion strains, locus YOR070C, strain gyp1, active compounds read low 1.01 | S. cerevisiae deletion strains, locus YOR080W, strain dia2, active compounds read low 1.03 | S. cerevisiae deletion strains, locus YOR083W, strain WHI5, active compounds read low 1.03 | S. cerevisiae deletion strains, locus YOR106W, strain vam3, active compounds read low 1.06 | S. cerevisiae deletion strains, locus YOR136W, strain idh2, active compounds read low 1.02 | S. cerevisiae deletion strains, locus YOR144C, strain elg1, active compounds read low 1.01 | S. cerevisiae deletion strains, locus YOR184W, strain ser1, active compounds read low 1.06 | S. cerevisiae deletion strains, locus YOR231W, strain MKK1, active compounds read low 1.03 | S. cerevisiae deletion strains, locus YOR265W, strain rbl2, active compounds read low 1.01 | S. cerevisiae deletion strains, locus YOR270C, strain vph1, active compounds read low 1.13 | S. cerevisiae deletion strains, locus YOR290C, strain snf2, active compounds read low 1.03 | S. cerevisiae deletion strains, locus YOR316C, strain cot1, active compounds read low 1 | S. cerevisiae deletion strains, locus YPL051W, strain arl3, active compounds read low 0.998 | S. cerevisiae deletion strains, locus YPL078C, strain atp4, active compounds read low 1.03 | S. cerevisiae deletion strains, locus YPL106C, strain sse1, active compounds read low 1.04 | S. cerevisiae deletion strains, locus YPL240C, strain hsp82, active compounds read low 1.02 | S. cerevisiae deletion strains, locus YPL256C, strain CLN2, active compounds read low 1.01 | S. cerevisiae deletion strains, locus YPR119W, strain clb2, active compounds read low 1.01 | S. cerevisiae deletion strains, locus YPR141C, strain kar3, active compounds read low 1.01 | S. cerevisiae deletion strains, locus YPR163C, strain tif3, active compounds read low 1.03 | S. cerevisiae deletion strains, locus YPR167C, strain met16, active compounds read low 1.04 | S. cerevisiae deletion strains, strain wtn01, active compounds read low 1.04 | S. cerevisiae strains, strain wild type, active compounds read low 1
